{"source": "the supplement of paper PMC8728848", "assay_in_all_cases": "glycan array binding signal (z-score within array); higher = stronger binding", "conditions_in_all_cases": "glycan notation: IUPAC condensed, linker removed", "key": {"[1]": {"test_system": "Neu5Ac(a2-3)Gal(b1-4)[Fuc(a1-3)]GlcNAc(b1-6)[Gal(b1-3)]GalNAc", "method_in_brief": "(§1)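 Glycan array data came from 3228 arrays in the Consortium for Functional Glycomics database, and only arrays with an available protein sequence were kept. Glycan names were put into IUPAC-condensed notation, and columns mapping to the same glycan were averaged. The binding signal is a within-array Z-score, averaged across arrays of one protein sequence run at different concentrations or buffers and across linkers. A negative Z-score can be read as non-binding.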"}, "[2]": {"test_system": "Neu5Ac(a2-3)Gal(b1-4)GlcNAc(b1-3)Gal(b1-4)GlcNAc(b1-3)Gal(b1-4)GlcNAc", "method_in_brief": "as §1"}, "[3]": {"test_system": "Neu5Ac(a2-3)Gal(b1-4)GlcNAc(b1-3)GalNAc", "method_in_brief": "as §1"}, "Neu5Ac(a2-3)Gal(b1-4)Glc": {"test_system": "Neu5Ac(a2-3)Gal(b1-4)Glc", "method_in_brief": "as §1"}, "[4]": {"test_system": "Neu5Ac(a2-3)Gal(b1-4)[Fuc(a1-3)]GlcNAc", "method_in_brief": "as §1"}, "[5]": {"test_system": "Neu5Ac(a2-3)Gal(b1-4)GlcNAc(b1-3)Gal(b1-4)[Fuc(a1-3)]GlcNAc", "method_in_brief": "as §1"}, "[6]": {"test_system": "Neu5Ac(a2-3)Gal(b1-4)GlcNAc(b1-6)GalNAc", "method_in_brief": "as §1"}, "[7]": {"test_system": "Neu5Ac(a2-3)Gal(b1-4)GlcNAc6S", "method_in_brief": "as §1"}, "[8]": {"test_system": "Neu5Ac(a2-3)Gal(b1-4)[Fuc(a1-3)]GlcNAc(b1-3)Gal(b1-4)GlcNAc", "method_in_brief": "as §1"}, "[9]": {"test_system": "Neu5Ac(a2-3)Gal(b1-4)GlcNAc(b1-3)Gal", "method_in_brief": "as §1"}, "[10]": {"test_system": "Neu5Ac(a2-3)Gal(b1-4)[Fuc(a1-3)]GlcNAc(b1-3)GalNAc", "method_in_brief": "as §1"}, "[11]": {"test_system": "Neu5Ac(a2-3)Gal(b1-4)[Fuc(a1-3)]GlcNAc(b1-3)Gal(b1-4)[Fuc(a1-3)]GlcNAc(b1-3)Gal(b1-4)Glc", "method_in_brief": "as §1"}, "[12]": {"test_system": "Neu5Ac(a2-3)Gal(b1-4)[Fuc(a1-3)]GlcNAc6S(b1-3)Gal(b1-4)Glc", "method_in_brief": "as §1"}, "[13]": {"test_system": "Neu5Ac(a2-3)Gal(b1-4)[Fuc(a1-3)]GlcNAc(b1-6)[Neu5Ac(a2-3)Gal(b1-3)]GalNAc", "method_in_brief": "as §1"}, "[14]": {"test_system": "Neu5Ac(a2-3)Gal(b1-4)GlcNAc", "method_in_brief": "as §1"}, "[15]": {"test_system": "Neu5Ac(a2-3)Gal(b1-4)GlcNAc(b1-3)Gal(b1-4)GlcNAc(b1-2)Man(a1-3)[Neu5Ac(a2-3)Gal(b1-4)GlcNAc(b1-3)Gal(b1-4)GlcNAc(b1-2)Man(a1-6)]Man(b1-4)GlcNAc(b1-4)GlcNAc", "method_in_brief": "as §1"}, "[16]": {"test_system": "Neu5Ac(a2-3)Gal(b1-4)GlcNAc(b1-3)Gal(b1-4)GlcNAc(b1-3)Gal(b1-4)GlcNAc(b1-2)Man(a1-3)[Neu5Ac(a2-3)Gal(b1-4)GlcNAc(b1-3)Gal(b1-4)GlcNAc(b1-3)Gal(b1-4)GlcNAc(b1-2)Man(a1-6)]GalNAc", "method_in_brief": "as §1"}, "[17]": {"test_system": "Neu5Ac(a2-3)Gal(b1-4)GlcNAc(b1-3)Gal(b1-4)GlcNAc(b1-3)GalNAc", "method_in_brief": "as §1"}, "[18]": {"test_system": "Neu5Ac(a2-3)Gal(b1-4)GlcNAc(b1-6)[Gal(b1-3)]GalNAc", "method_in_brief": "as §1"}, "[19]": {"test_system": "Neu5Ac(a2-3)Gal(b1-4)[Fuc(a1-3)]GlcNAc(b1-3)Gal(b1-4)[Fuc(a1-3)]GlcNAc(b1-3)Gal(b1-4)[Fuc(a1-3)]GlcNAc", "method_in_brief": "as §1"}}, "note": "The sample as a whole holds a higher share of the strongest signals than the screen did.", "data": [{"substance": "AgI/IIC123-GFP (Streptococcus mutans)", "values": [{"measurement": "glycan array binding signal (z-score)", "setting": "[1]", "result": 0.09}]}, {"substance": "SiiE (Salmonella typhimurium), A0A0H3NVH0", "values": [{"measurement": "glycan array binding signal (z-score)", "setting": "[2]", "result": -0.456}, {"measurement": "glycan array binding signal (z-score)", "setting": "[3]", "result": -1.98}, {"measurement": "glycan array binding signal (z-score)", "setting": "Neu5Ac(a2-3)Gal(b1-4)Glc", "result": 2.39}, {"measurement": "glycan array binding signal (z-score)", "setting": "[4]", "result": 0.224}]}, {"substance": "LcI (Legionella pneumophila)", "values": [{"measurement": "glycan array binding signal (z-score)", "setting": "[5]", "result": -0.717}, {"measurement": "glycan array binding signal (z-score)", "setting": "[6]", "result": 3.79}, {"measurement": "glycan array binding signal (z-score)", "setting": "[7]", "result": -0.956}, {"measurement": "glycan array binding signal (z-score)", "setting": "[8]", "result": 0.401}]}, {"substance": "SpGH101 (Streptococcus pneumoniae), Q8DR60", "values": [{"measurement": "glycan array binding signal (z-score)", "setting": "[9]", "result": -0.209}, {"measurement": "glycan array binding signal (z-score)", "setting": "[10]", "result": 1.68}]}, {"substance": "MIC3-MAR1b (Eimeria tenella), B6VCV4", "values": [{"measurement": "glycan array binding signal (z-score)", "setting": "Neu5Ac(a2-3)Gal(b1-4)Glc", "result": -0.453}, {"measurement": "glycan array binding signal (z-score)", "setting": "[4]", "result": -0.346}]}, {"substance": "MIC3-MAR5 (Eimeria tenella), B6VCV4", "values": [{"measurement": "glycan array binding signal (z-score)", "setting": "[11]", "result": 0.92}, {"measurement": "glycan array binding signal (z-score)", "setting": "[12]", "result": 2.08}]}, {"substance": "Wza (Escherichia coli), P0A930", "values": [{"measurement": "glycan array binding signal (z-score)", "setting": "[9]", "result": 2.81}, {"measurement": "glycan array binding signal (z-score)", "setting": "[10]", "result": 1.12}]}, {"substance": "BambL (Burhholderia ambifaria), Q0B4G1", "values": [{"measurement": "glycan array binding signal (z-score)", "setting": "[2]", "result": -0.313}]}, {"substance": "Actinohivin (Actinomycete K97)", "values": [{"measurement": "glycan array binding signal (z-score)", "setting": "Neu5Ac(a2-3)Gal(b1-4)Glc", "result": 0.053}, {"measurement": "glycan array binding signal (z-score)", "setting": "[13]", "result": -0.02}]}, {"substance": "Epa22", "values": [{"measurement": "glycan array binding signal (z-score)", "setting": "[7]", "result": 0.274}, {"measurement": "glycan array binding signal (z-score)", "setting": "[14]", "result": 0.352}, {"measurement": "glycan array binding signal (z-score)", "setting": "[13]", "result": 0.118}]}, {"substance": "AgI/II Vhelical-GFP (Streptococcus mutans)", "values": [{"measurement": "glycan array binding signal (z-score)", "setting": "[15]", "result": 1.8}, {"measurement": "glycan array binding signal (z-score)", "setting": "[16]", "result": -0.031}, {"measurement": "glycan array binding signal (z-score)", "setting": "[17]", "result": 0.5}, {"measurement": "glycan array binding signal (z-score)", "setting": "[18]", "result": -0.273}, {"measurement": "glycan array binding signal (z-score)", "setting": "[19]", "result": -0.178}, {"measurement": "glycan array binding signal (z-score)", "setting": "[13]", "result": -0.178}]}]}
